Experimental findings from PubChem BioAssay (NCATS) are described below.

Activity calls are given as the source filed them. Entries that show only a call come without a potency. The call rests on the fitted dose curve; in most records, active means well fitted curve in the direction sought with a large enough effect; inconclusive means small, poorly fitted or top-dose-only effect, or another doubt; inactive means no such curve, though single readings can be large or run the other way.

Chain of Hexokinase-4 (Homo sapiens) + Glucokinase regulatory protein (Homo sapiens) (P35557 whole entry, looked up): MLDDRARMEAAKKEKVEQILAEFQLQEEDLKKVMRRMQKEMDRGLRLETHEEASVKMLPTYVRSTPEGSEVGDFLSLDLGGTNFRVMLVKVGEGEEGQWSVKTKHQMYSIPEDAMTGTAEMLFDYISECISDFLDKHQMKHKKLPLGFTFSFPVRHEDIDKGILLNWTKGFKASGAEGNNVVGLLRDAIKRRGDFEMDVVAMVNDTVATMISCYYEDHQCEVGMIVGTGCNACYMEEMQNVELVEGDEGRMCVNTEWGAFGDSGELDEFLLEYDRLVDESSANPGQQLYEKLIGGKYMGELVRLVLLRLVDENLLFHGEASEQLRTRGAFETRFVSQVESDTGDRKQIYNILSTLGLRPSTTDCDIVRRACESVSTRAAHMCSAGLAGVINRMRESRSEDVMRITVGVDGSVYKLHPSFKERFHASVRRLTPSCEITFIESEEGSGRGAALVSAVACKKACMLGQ
Chain of Hexokinase-4 (Homo sapiens) + Glucokinase regulatory protein (Homo sapiens) (Q14397 whole entry, looked up): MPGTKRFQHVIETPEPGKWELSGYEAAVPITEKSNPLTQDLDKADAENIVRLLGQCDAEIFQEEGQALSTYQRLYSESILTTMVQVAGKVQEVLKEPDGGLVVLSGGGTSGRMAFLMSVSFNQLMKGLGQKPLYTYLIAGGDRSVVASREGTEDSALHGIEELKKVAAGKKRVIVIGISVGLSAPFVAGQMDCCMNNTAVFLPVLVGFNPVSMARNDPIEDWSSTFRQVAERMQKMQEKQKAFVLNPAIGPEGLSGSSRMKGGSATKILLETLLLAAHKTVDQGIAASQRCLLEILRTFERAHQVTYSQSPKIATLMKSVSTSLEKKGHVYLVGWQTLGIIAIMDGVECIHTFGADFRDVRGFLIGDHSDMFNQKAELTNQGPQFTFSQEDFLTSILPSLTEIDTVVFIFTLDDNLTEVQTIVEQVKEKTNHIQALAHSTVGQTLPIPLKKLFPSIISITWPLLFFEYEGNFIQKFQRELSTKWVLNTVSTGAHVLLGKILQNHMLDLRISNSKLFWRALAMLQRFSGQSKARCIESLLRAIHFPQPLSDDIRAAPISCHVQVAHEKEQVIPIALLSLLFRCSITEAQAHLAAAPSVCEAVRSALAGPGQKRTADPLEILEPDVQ

The target of the assay is Hexokinase-4 (Homo sapiens) + Glucokinase regulatory protein (Homo sapiens) (UniProt P35557+Q14397). The assay is described as follows: qHTS assay for inhibitors of recombinant human GCK-GKRP interaction: HTRF assay (AID 743207). To be noted: recombinant GCK-GKRP HTRF binding, 60 min, with sorbitol-6-phosphate; series mostly up to 57.5 µM. From the text:
Glucokinase (GCK) is a glucose sensor in hepatocytes and pancreatic beta-cells. Hepatic GCK is regulated by glucokinase regulatory protein (GKRP), which is predominantly localized to the liver. GKRP binds to GCK inhibiting its activity in the fasting state while in the presence of glucose the GKRP is displaced. There is an additional layer of regulation by fructose 1-phosphate and fructose 6-phosphate, which inhibit and enhance the GCK-GKRP interaction, respectively. GCK plays a role in glucose homeostasis and there is an interest in the development of strategies to activate GCK to lower blood glucose levels in type 2 diabetes. To date the majority of effort has focused on direct activation of GCK and the assays developed herein look to activate GCK by inhibiting its binding to GKRP. A compound that inhibits the interaction of GCK with GKRP could be important for the treatment of diabetes and can also be used as a tool compound to further elucidate GCK-GKRP biology. To that end, we have developed an HTS biochemical assay using HTRF technology for to interrogate the GCK-GKRP interaction. This assay was screened against a small compound library to look for modulators of activity.
3 uL of 5 nM GST-GCK and 5 nM FLAG-GKRP proteins with 2 uM S6P (columns 1-2, 4-48; Millipore, Billerica, MA) are dispensed into Greiner, white solid-bottom 1536-well assay plates; columns 3 receive buffer without GCK as a control for maximum inhibition. Buffer contains 2 mM MgCl2, 25 mM KCl, 25 mM Hepes, 1 mM DTT, 0.1% Tween 20 and 0.025% BSA and the pH was adjusted to 7.1. Compounds (23 nL) are then transferred via Kalypsys pin tool equipped with 1536-pin array (10 nL slotted pins, V&P Scientific, San Diego, CA). The library compounds are in columns 5-48 and columns 1-4 serve as controls with DMSO in columns 1 and 3 and 26 mM 1:1.5 fold serial of gluckokinase activator (GKA-EMD) in column 2 and 26 mM of the glucokinase activator (GKA-EMD) in column 4. Following addition of compound, 1 uL of detection antibodies (anti-Flag XL 665 and anti-GST K in reconstitution buffer from Cisbio, Bedford, MA; 0.7 ng/well and 0.0945 ng/well, respectively) is added, and the mixture is allowed to equilibrate for 60 minutes at room temperature. Data are normalized to DMSO-treated control columns with (maximum signal) and without (minimum signal) enzyme. Plates were read on an Envision plate reader (PerkinElmer, Shelton, CT, USA) with excitation at 320 nm and dual-wavelength detection at the Fret donor wavelength (615 nm) and the FRET acceptor wavelength (665 nm).
Regarding `O=C1NC(=O)c2cc(Nc3ccccc3)c(Nc3ccccc3)cc21`, the Potency result is “inactive”. The same measure for `CC(C)NCC(O)COc1ccc(CC(N)=O)cc1` (stereo not given): “inactive”. With `Cn1cc(C(F)(F)F)nc1-c1ccc(OCC(O)CNCCOc2ccc(O)c(C(N)=O)c2)cc1` (stereo not given), the Potency result was “inactive”.

Regarding `CC1=C(C(=O)O)N2C(=O)[C@@H](NC(=O)C(N)C3=CCC=CC3)[C@H]2SC1` (stereo not given in full), the Potency entry is “inactive”. The same measure for `Cc1cc2c(cc1Cl)N(C(=O)Nc1ccnc3ccccc13)CC2`: “inactive”; for `Clc1nccc2c1ccc1ccccc12`: “inactive”. For `CC1CCN=C(N)S1` (stereo not given), the Potency result is “inactive”. The same measure for `CC1CNCCN1S(=O)(=O)c1cccc2cnccc12` (stereo not given): “inactive”; for `O=C(O)c1cc2cc(F)ccc2[nH]1`: “inactive”; for `CN1CCCC1CCOC(C)(c1ccccc1)c1ccc(Cl)cc1` (stereo not given): “inactive”. Under `O=c1[nH]c2ccccc2c2ccccc12` stands “inactive”.

Turning to `O=S(=O)(c1cccc2c(Cl)cccc12)N1CCCNCC1`, the Potency entry is “inactive”. Regarding `CCCCCCCCCC(=O)NC(CN1CCOCC1)[C@H](O)c1ccccc1` (stereo not given in full), the Potency entry is “inactive”. The same measure for `NC(N)=N[C@@H](CCC(=O)O)C(=O)O`: “inactive”; for `Nc1ncnc2c1c(-c1ccc(Oc3ccccc3)cc1)cn2C1CCCC1`: “inactive”; for `CCC(=O)N1CCN(C(=O)c2ccccc2)CC1`: “inactive”. Under `Cn1cc(C(=O)OCC2CCN(CCNS(C)(=O)=O)CC2)c2ccccc21` stands “inactive”; under `COc1ccc(-c2cc3ncc(C)n3c(Nc3ncccc3C(N)=O)n2)cc1OC`, “inactive”. Under `N[C@H](C(=O)O)[C@H](Cc1ccccc1)C(=O)O` stands “inactive”; under `CCCCCCC(=O)OC1CC(C)(C)NC(C)(C)C1`, “inactive”; under `CC[C@@H]1Cc2cc(O)ccc2C2=C1c1ccc(O)cc1C[C@H]2CC`, “inactive”. Turning to `CCCCCCCCCCC(C)(C)C(=O)Nc1c(OC)cc(OC)cc1OC`, the Potency result was “inactive”. Under `CC(C)Cn1c(=O)n(C)c(=O)c2[nH]cnc21` stands “inactive”; under `O=C(O)C1=CCCNC1`, “inactive”. The same measure for `CCSC(=N)N`: “inactive”. Consider `O=C(O)c1ccccc1Nc1cccc(OCc2ccc3ccccc3n2)c1`, for which the Potency result is “inactive”. For `CCCN(CCc1ccccc1)C1CCc2c(O)cccc2C1` (stereo not given), the Potency result is “inactive”. Under `O=c1[nH]c(=S)[nH]c(-c2ccccc2)c1Cc1c(O)ccc2ccccc12` stands “inactive”.

As to `N=C(N)c1ccccc1`, the Potency entry is “inactive”. The same measure for `O=C(O)C1=CCCN(CCON=C(c2ccccc2)c2ccccc2)C1`: “inactive”; for `CCCC(=O)NCCc1c2n(c3ccc(OC)cc13)CCCc1ccccc1-2`: “inactive”; for `CC[N+](CC)(CC)CC(=O)Nc1c(C)cccc1C`: “inactive”.

For the compound `NC(=O)CNCCC(c1ccccc1)c1ccccc1`, the Potency entry was “inactive”. For `NCC(O)C1CCCCCCC1` (stereo not given), the Potency entry was “inactive”. Under `CCOC(=O)C12CC1/C(=N/O)c1ccccc1O2` (stereo not given) stands “inactive”; under `COc1cc2c(CCNC(C)=O)c[nH]c2cc1O`, “inactive”; under `C[N+](C)(C)CC=O`, “inactive”. In the case of `Cc1nc(N=Nc2ccc(S(=O)(=O)O)cc2S(=O)(=O)O)c(COP(=O)(O)O)c(C=O)c1O`, the Potency entry was “inactive”. The same measure for `O=c1onc2cnc3ccccc3n12`: “inactive”; for `O[Si](CCCN1CCCCC1)(c1ccc(F)cc1)C1CCCCC1` (stereo not given): “inactive”.
